Assay outcomes as filed in PubChem BioAssay.
GalR3 antag: human GalR3 antagonism | O60755 | HEK293 GalR3-CNG cAMP membrane potential fluorescence; galR3 body fused to GalR1 C-terminus | inhibition, % at 3 µM | 360,000 compounds, 0.44% hits;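 active = inhibition above the screen-wide average plus 3 SD, cut at about 13% in these data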;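 also: forskolin and galanin both at EC90 stimulate the cells; cAMP rise reported by CNG channel membrane potential dye signal; 0% = forskolin plus galanin with DMSO and 100% = forskolin alone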
NCOA1 inh: human NCOA1 inhibition. Q15788. HEK293 GAL4-SRC1 luciferase reporter, luminescence. inhibition, % at 3.6 µM. 360,000 compounds, 0.12% hits. AID 588354;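 active = inhibition above the campaign mean plus 3 SD, with each screening campaign given its own cutoff, cut at about 60% in these data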;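 also: 0% = DMSO treated cells and 100% = gossypol at 36 µM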
NCOA3 inh: inhibitors of human steroid receptor coactivator 3 (SRC3). inhibition, % at 3.6 µM. AID 588352. HEK293 GAL4-SRC3 luciferase reporter, luminescence. 360,000 compounds, 0.17% hits;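 active = inhibition above a per-campaign cutoff, the mean of all compounds plus 3 SD, cut at about 60% in these data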;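 also: 0% = DMSO-treated cells and 100% = gossypol-treated cells at 36 µM; higher means less SRC3-driven luciferase light from the GAL4 reporter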
NR2F2 inh: NR2F2 (human) inhibition, primary screen; HEK293T NGFI-A luciferase reporter, luminescence; inhibition, % at 8.6 µM; AID 686940; P24468; 370,000 compounds, 0.7% hits;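 active = inhibition above a per-plate cutoff, mean inhibition of test wells between control levels plus 3 SD, cut at about 38% in these data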;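 also: cells cotransfected with COUP-TFII expression vector driving the NGFI-A reporter; 0% = median of COUP-TF2 test wells and 100% = reporter-only cells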
NR5A2 inv ag: NR5A2 inverse agonism in reporter assay; O00482; HEK293T StAR-luciferase reporter, LRH-1 transfected, 24 h; inhibition, % at 3.6 µM; 360,000 compounds, 0.13% hits; AID 602396;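 active = inhibition above the mean inhibition of all tested compounds plus 3 SD, cut at about 73% in these data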;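 also: 0% = DMSO wells and 100% = reporter-only cells lacking LRH-1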
NCOA2 inhibitor: inhibits human steroid receptor coactivator 2; inhibition, % at 9 µM; 370,000 compounds, 0.17% hits; AID 651957; HEK293 GAL4-SRC2 luciferase reporter, luminescence;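 active = inhibition above the mean inhibition of all tested compounds plus 3 SD, set per campaign, cut at about 52% in these data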;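 also: 0% = DMSO treated cells and 100% = cells given Gossypol at 36 µM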
Gal4-VP16 ctr: VP16 inhibition counter-screen for COUP-TFII; HEK293 Gal4-VP16 luciferase reporter, luminescence; inhibition, % at 8.5 µM; shares compounds with NR2F2 inh; 2,500 compounds, 25% hits; AID 687007; in the data active = inhibition above about 13%
COUP-TFII conf: COUP-TFII (NR2F2) inhibition, confirmation assay | AID 687008 | HEK293 NGFI-A luciferase reporter, luminescence | inhibition, % at 8.5 µM | shares compounds with NR2F2 inh | 2,500 compounds, 45% hits;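 active = mean inhibition over three repeats above a set limit taken from the earlier primary screen, cut at about 38% in these data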;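 also: 100% = cells given the luciferase reporter alone without the COUP-TF2 vector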
Numbers without * were called inactive; nt = not tested or not shown. Hits are enriched below; roughly 1.1% of the tested compounds scored in any of these assays.

SMILES	GalR3 antag	NCOA1 inh	NCOA3 inh	NR2F2 inh	NR5A2 inv ag	NCOA2 inhibitor	Gal4-VP16 ctr	COUP-TFII conf
CC(C)CCn1cnc2c(sc3nc4c(cc32)CSC(C)(C)C4)c1=O	-2.5	3.5	-8.0	55.2*	23.9	37.8	-56.7	23.8
O=C1c2ccccc2S(=O)(=O)N1Cc1nc2ccccc2s1	-3.7	15.9	18.5	41.9*	8.8	51.5	-6.1	28.7
Clc1ccc(Cn2ncc3c(N4CCCCC4)ncnc32)cc1	-0.8	-4.9	14.0	2.4	-1.7	-18.5	nt	nt
O=C(N/N=C/c1ccc[nH]1)c1ccc(COc2cccc3cccnc23)cc1	2.6	36.3	69.1*	73.1*	79.3*	33.9	38.7*	89.3*
CCOC(=O)CSc1nnc(NC(=O)c2cc([N+](=O)[O-])cc([N+](=O)[O-])c2)s1	-0.4	-3.2	6.5	1.8	17.0	8.0	nt	nt
COc1ccc(N2CCN(S(=O)(=O)c3ccc4c(c3)NC(=O)C(C)S4)CC2)cc1 (stereo not drawn)	11.6	5.7	3.8	41.6*	9.8	20.2	-7.8	10.9
O=C(CN1C(=O)c2ccccc2S1(=O)=O)c1cccc(Br)c1	-0.2	3.2	10.9	2.4	11.8	-16.0	nt	nt
Nc1ccc(-c2ncc(-c3ccccc3)o2)cc1	-11.0	21.1	15.2	79.0*	33.6	79.5*	72.1*	61.6*
Cc1ccc(C2CC(C(F)(F)F)n3nc(C(=O)NCc4c(C)nn(C)c4C)c(Cl)c3N2)cc1 (stereo not drawn)	-3.4	26.1	33.3	45.3*	23.3	20.8	-0.5	23.2
O=C(O)C1C2CCC(C2)C1C(=O)Nc1cc(F)ccc1F (stereo not drawn)	-5.2	4.9	0.9	7.2	-2.0	-31.7	nt	nt
COc1ccc(OC)c(N2C(=O)CC(Cc3cc(C)cc(C)c3)C2=O)c1 (stereo not drawn)	0.3	5.0	22.9	-1.0	10.2	10.1	nt	nt
COC(=O)c1ccc2nc(Nc3nc4c(F)cc(F)cc4s3)sc2c1	-4.3	55.3	59.7	66.1*	61.7	53.2*	26.1*	81.6*
O=C(O)c1ccc(NC2=C/C(=N/S(=O)(=O)c3cccs3)c3ccccc3C2=O)cc1	-4.5	4.0	7.3	0.0	22.2	-8.9	nt	nt
Cc1ccc(S(=O)(=O)N(C)c2ccc(C(=O)N3CCN(Cc4ccc5c(c4)OCO5)CC3)cc2)cc1	-6.6	29.2	10.1	56.5*	33.3	22.3	5.4	39.1*
CCOC(=O)N1CCN(C(=O)c2ccc3c(c2)N(Cc2ccc(F)cc2)CCS3)CC1	nt	2.2	11.7	37.8*	-17.7	20.2	1.7	-0.9
COc1ccc(S(=O)(=O)Nc2ccc(F)cc2)cc1N(C)S(=O)(=O)c1ccc(Cl)cc1	-4.7	-5.5	0.1	14.2	-3.5	7.3	nt	nt
Cn1nc(C(F)(F)F)c(C#N)c1N1CCN(c2ccc(F)cc2)CC1	-0.9	42.9	50.5	45.1*	3.6	41.2	11.1	30.8
O=C1NCCN1Cc1ccccc1	-2.8	1.0	12.2	22.7	0.9	-4.9	nt	nt
C=C(C(=O)c1ccccc1)C(NC(C)(C)C)c1ccccc1 (stereo not drawn)	-4.9	56.3	57.1	79.8*	73.5*	60.4*	66.5*	92.0*
CC(C)Cc1ccc(C(C)C(=O)Nc2cccnc2)cc1 (stereo not drawn)	-11.9	10.4	15.7	46.1*	25.8	14.3	2.5	41.4*
O=C(O)c1cc(NC(=O)C2CCCO2)cc(NC(=O)C2CCCO2)c1 (stereo not drawn)	-0.5	6.8	10.3	3.0	2.5	-17.4	nt	nt
CCOc1ccc(-c2cc(CCCC(=O)NCc3ccco3)no2)cc1	nt	-2.9	-19.8	42.8*	9.4	60.0*	-5.2	-14.4
CN(C(=O)c1cccc(NC(=O)Cc2ccc(NC(=O)C3CCCN(C(=O)CCc4ccccc4)C3)cc2)c1)C1CC1 (stereo not drawn)	-2.0	11.5	1.8	10.3	16.8	8.1	nt	nt
NC(=O)COC(=O)c1cccnc1Nc1ccccc1F	5.0	1.7	-1.7	-8.1	2.1	2.4	nt	nt
CCCCOCCCNc1ncnc2c1[nH]c1ccccc12	-6.3	17.7	28.5	66.5*	44.3	-15.0	13.6*	63.3*
SMILES	GalR3 antag	NCOA1 inh	NCOA3 inh	NR2F2 inh	NR5A2 inv ag	NCOA2 inhibitor	Gal4-VP16 ctr	COUP-TFII conf
CN1CCN(c2ccc(NC(=O)N3CCc4ccccc43)cc2)CC1	-8.7	57.3	53.3	61.6*	34.9	37.2	-10.6	62.6*
Nc1ccc(-c2nc3ccc(C(=O)O)cc3s2)cc1	1.6	8.6	33.4	42.4*	-7.1	34.4	-95.9	-24.3
O=C(CN1C(=O)c2ccccc2S1(=O)=O)c1ccc2c(c1)OCCO2	-5.9	81.9*	85.4*	88.9*	62.4	88.8*	82.6*	99.3*
Cc1ccc(S(=O)(=O)CCC#N)cc1	-5.5	-52.2	-6.2	15.6	-24.7	-22.4	nt	nt
O=S(=O)(Nc1ccc(C(O)(C(F)(F)F)C(F)(F)F)cc1)c1ccc(Cl)c2nonc12	nt	2.0	9.7	nt	21.4	nt	nt	nt
CCOc1ccc(Nc2nc(NCC3CCCO3)c3ccccc3n2)cc1 (stereo not drawn)	-5.1	-6.3	1.2	59.7*	0.1	8.2	4.0	42.6*
CCCS(=O)(=O)c1cnc(C2COc3ccccc3O2)nc1N (stereo not drawn)	-11.9	54.3	59.5	72.0*	59.4	69.5*	41.9*	79.0*
COc1ccc(N(C(C)C(=O)N2CCC(Cc3ccccc3)CC2)S(C)(=O)=O)cc1 (stereo not drawn)	-5.7	19.3	24.0	41.8*	11.2	24.2	-3.3	29.6
COc1ccc(-c2noc(CCC(=O)Nc3cccnc3)n2)cc1	3.2	-16.1	-32.7	0.8	-7.9	8.3	nt	nt
Cc1ccc(/C=C/c2nc3ccccc3s2)s1	-5.1	-105.4	-32.7	10.9	-20.6	-17.9	nt	nt
CN(c1ccc(OCC(=O)OCC(=O)Nc2ccc(F)cc2)cc1)S(=O)(=O)c1ccc(Cl)cc1	4.6	1.1	10.9	2.5	-1.6	-18.9	nt	nt
COc1ccc(COc2ccccc2C(=O)NCc2ccccc2)cc1F	-5.6	12.1	13.1	41.5*	5.0	17.9	-8.0	1.6
Nc1ccc(Oc2ccccc2-c2ccccc2)cc1	-1.6	43.9	58.0	78.2*	48.5	83.3*	76.8*	73.3*
C1CCCCCC2(CCCCC1)OCC(CN1CCOCC1)O2 (stereo not drawn)	3.2	12.5	6.1	-12.6	6.6	-15.8	nt	nt
O=C(N/N=C\c1ccc([N+](=O)[O-])o1)C1COc2ccccc2O1 (stereo not drawn)	-5.6	29.9	39.2	43.9*	44.7	62.0*	-5.2	25.0
